Bioassay records deposited in PubChem by National Center for Advancing Translational Sciences (NCATS).
Only some compounds are listed: those with a hit (about 6.2% of all), similar ones and a draw of the others.
Gal4-VP16 FLuc: VP16 counterscreen qHTS for inhibitors of ROR gamma transcriptional activity | Drosophila S2 Gal4-VP16 UAS-luciferase, luminescence, 20 h | hit rate 3.5% among 310,000 | Potency, µM (highest dose often 53.6 µM), without a hit: at the top dose activity, negative = inhibition, usual class: inhibitors;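 note: Gal4-VP16 expression switched on by copper sulfate through the metallothionein promoter; nearly all actives have a fitted effect of over 50% in size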
KinaseGlo FLuc: Counterscreen for Luciferase (Kinase-Glo TM) Inhibition; AID 1379, 2008; Luciferin 4-monooxygenase (Photuris pensylvanica), Q27757; Potency, µM (series often up to 38.3 µM), inactives show top-dose activity change, negative = inhibition, hits mostly inhibitors; Kinase-Glo luciferase, ATP luminescence, 8 min; hit rate 0.28% among 200,000; note: nearly all actives have a fitted effect of over 60% in size
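Kinase-Glo luciferase light output from ATP and luciferin was measured with 10 uM ATP, within the enzyme's linear range. Buffer: 50 mM imidazole pH 7.2, 50 mM KCl, 7 mM MgCl2, 0.01% Tween 20, 0.05% BSA; luminescence read after 8 min at ambient temperature.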
RORgamma inh: qHTS for inhibitors of ROR gamma transcriptional activity; hit rate 5.4% among 310,000; Drosophila S2 Gal4-RORgamma UAS-luciferase reporter, 20 h; Nuclear receptor ROR-gamma (Mus musculus), P51450; Potency, µM (top dose mostly 53.6 µM), for inactives: top-dose activity change, negative = inhibition, most hits filed as inhibitors; note: nearly all actives have a fitted effect of over 60% in size
Target sequence (P51450 whole entry, looked up, the tested form may be a part): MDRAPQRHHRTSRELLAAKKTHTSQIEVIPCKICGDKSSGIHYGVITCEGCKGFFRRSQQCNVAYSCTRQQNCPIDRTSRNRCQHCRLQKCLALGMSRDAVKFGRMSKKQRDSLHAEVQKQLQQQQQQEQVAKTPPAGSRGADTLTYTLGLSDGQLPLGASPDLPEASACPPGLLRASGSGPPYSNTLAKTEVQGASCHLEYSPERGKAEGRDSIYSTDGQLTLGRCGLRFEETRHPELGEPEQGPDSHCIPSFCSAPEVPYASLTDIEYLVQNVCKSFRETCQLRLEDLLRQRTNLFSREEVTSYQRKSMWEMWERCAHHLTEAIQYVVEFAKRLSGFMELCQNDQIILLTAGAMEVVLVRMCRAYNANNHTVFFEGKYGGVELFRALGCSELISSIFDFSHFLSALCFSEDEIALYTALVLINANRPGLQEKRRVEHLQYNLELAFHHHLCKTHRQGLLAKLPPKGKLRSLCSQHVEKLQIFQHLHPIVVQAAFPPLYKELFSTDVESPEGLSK
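Stable Schneider cell line, Gal4 DNA-binding domain fused to ROR gamma, UAS-luciferase. Cmpd 1 hr RT → CuSO4 700 uM final → 20 hr RT → luciferase reagent 10 min → luminescence.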
* = called active by the depositor; ? = inconclusive; nt = no result given; ! = not confirmed by another sample; [ ] = remark or other dose. Calls come from the whole dose curve; as a rule, active = well fitted curve in the direction sought with a large enough effect; inconclusive = small, poorly fitted or top-dose-only effect, or another doubt; inactive = no such curve, though single readings can be large; an effect the other way counts as inactive or inconclusive. % is set by controls: 0 for no effect and ±100 for the full control effect; potency is the fitted concentration of half-maximal effect.

SMILES | Gal4-VP16 FLuc | KinaseGlo FLuc | RORgamma inh
CNc1ccc2oc(C[C@H]3O[C@]4(CC[C@H]3C)O[C@H]([C@H](C)C(=O)c3ccc[nH]3)[C@H](C)C[C@H]4C)nc2c1C(=O)O | -62% | -4% | ?
CC(C)CCCC1(C)C=Cc2c(O)c3c(c(CCC(C)C)c2O1)OC12C(CC4CC1C(C)(C)OC2(CCC(C)C(=O)O)C4O)C3=O (configuration not stated) | -5% | -9% | 4%
Cc1cc(O)c(CN2CC=C(c3ccccc3)CC2)cc1C(C)C | 9% | nt | 3%
CCCCCn1c(=O)c(C(=O)Nc2ncccc2C)c(O)c2ccccc21 | 8.9µM* | nt | 8.9µM*
c1ccc(N=NNc2ccccc2)cc1 | 5% | nt | 18%
CC(C)c1cccc(O)c(=O)c1 | 2.8µM*! | -8% | 2µM*
CN(C)CCCc1c[nH]c2ccccc12 | nt | -7%[7.66 µM] | nt
C[As+](C)(c1ccc(Br)c([N+](=O)[O-])c1)c1ccc(Br)c([N+](=O)[O-])c1.O=[N+]([O-])O | nt | -5%[7.66 µM] | nt
O=c1cc(CN2CC=C(c3ccccc3)CC2)c2c(ccc3ccccc32)o1 | -6% | -2% | 5.6µM*
CN(C)C1CSSSC1 | -1% | nt | ?
COc1ccc(-n2c(/C=C/c3ccc(O)c(OC)c3)nc3ccccc3c2=O)cc1 | 5% | nt | 24%
COc1cc2c(cc1OC)[C@@H]1C(=O)c3ccc4oc(C(C)C)cc4c3OC1CO2 (some centres not stated) | 0.32µM* | -3% | 5µM*
CC(C)CNCCc1ccccn1 | nt | -4%[7.66 µM] | nt
S=c1[nH]nc(-c2ccco2)n1-c1cccc2ccccc12 | 13µM* | 1% | 7.9µM*
CCCNC(=O)c1c(N)n(CC2CCCO2)c2nc3ccccc3nc12 (configuration not stated) | 6.3µM* | 0% | ?
CCOC(=O)C(NC(=O)C(Cc1ccc(N(CCCl)CCCl)cc1)NC(C)=O)C(C)C (configuration not stated) | 0% | 0% | 26%
CC(C)OCCCNC(=O)c1c(N)n(CC2CCCO2)c2nc3ccccc3nc12 (configuration not stated) | -8% | -4% | 13%
CC(C)(C)c1ccc(-c2n[nH]c(=S)n2CCCN2CCOCC2)cc1 | -26% | 1% | 7.9µM*
CN1C[C@@H](C(=O)N[C@@]2(C)O[C@]3(O)C4CCCN4C(=O)[C@@H](Cc4ccccc4)N3C2=O)C=C2c3cccc4[nH]cc(c34)C[C@@H]21 (some centres not stated) | 6% | -8% | 15%
Oc1ccc([C@H](O)C2CCCCN2)cc1O (some centres not stated) | nt | -3%[7.66 µM] | nt
COC(=O)[C@]12C(=O)C(C)=C(O)[C@@]1(C)C(C)=CC1[C@@]34CC[C@@H](OC(C)=O)C(C)(C)C3C(C[C@]12C)OC4=O (some centres not stated) | -5% | nt | ?
Cc1ccc(NC(=O)c2cc(-c3ccccc3)n(CCCN3CCOCC3)c2C)cc1 | 0% | nt | -7%
CC(O)CCl (configuration not stated) | -7% | nt | 2%
CC1=CC2/C=C(\C)CCC(O)C(O)/C=C/C(=O)C23C(=O)NC(CC(C)C)C3C1C (configuration not stated) | 7.1µM* | nt | 5µM*
Cc1nc(-c2nc(-c3c(C(=O)NNC(=O)c4ccc(Cl)cc4)noc3C)cs2)cs1 | ? | nt | 10µM*
SMILES | Gal4-VP16 FLuc | KinaseGlo FLuc | RORgamma inh
CC(=O)CC(c1ccccc1)c1c(O)c2cc(O)ccc2oc1=O (configuration not stated) | -9% | nt | -2%
CCCCC(C#N)(Cn1cncn1)c1ccc(Cl)cc1 (configuration not stated) | 0% | nt | 31%
Oc1ccc2c3c1O[C@H]1c4[nH]c5c(c4C[C@@]4(O)[C@@H](C2)N(CC2CC2)CC[C@]314)C[C@]1(O)[C@H]2Cc3ccc(O)c4c3[C@@]1(CCN2CC1CC1)[C@@H]5O4 | -4% | 0% | 29%
COC(=O)[C@]1(C)CC[C@@]2(C)CC[C@@]3(C)C4=CCc5c(cc(O)c(O)c5C)[C@]4(C)CC[C@@]3(C)C2C1 (some centres not stated) | 16µM* | -5% | ?
COP(=S)(OC)Oc1ccc([N+](=O)[O-])c(C)c1 | -12% | nt | 2%
C=C1[C@@H](C)[C@H]2[C@H](Cc3ccccc3)NC(=O)[C@]23[C@H](OC(C)=O)/C=C/[C@](C)(O)C(=O)[C@@H](C)C/C=C/[C@H]3[C@@H]1O | 5% | nt | ?
CC(=O)[O][Hg][c]1ccccc1 | 1% | 13µM* | 1.1µM*
CC(C)(C)C(O)C(Cc1ccc(Cl)cc1Cl)n1cncn1 (configuration not stated) | 0% | nt | 18%
CN1CCCCC1Cn1cc(C(=O)c2cc([N+](=O)[O-])ccc2I)c2ccccc21 (configuration not stated) | 1% | nt | 24%
CC1=C(O)C(=O)C=C2C1=CC=C1[C@]2(C)CC[C@@]2(C)C3C[C@](C)(C(=O)O)CC[C@@]3(C)CC[C@@]12C (some centres not stated) | ? | -2% | 3.2µM*
